# Test results from PubChem BioAssay AID493240 (Broad Institute, 2011).
# Hit rate of the full screen: of about 1,300 compounds, about 270 (21%) were called active. A selection follows. Measured potencies and affinities stand elsewhere. Values without a mark were called inactive. How the calls were made is not given here.
# Assay: SK-MEL-5 parental cell viability loss, dose response, orthogonal assay for MITF inhibitor project, CellTiter-Glo, cherry-picked, set 3 (AID 493240)
# Conditions: SK-MEL-5 viability, ATP luminescence (CellTiter-Glo), 24 h; series mostly up to 35 µM; activity change, negative = viability loss: at the top concentration
row,Compound,"activity change, negative = viability loss"
1,NC(=O)c1cc([N+](=O)[O-])ccc1NCc1ccc(N)cc1,3.12%
2,COc1ccc(-c2csc(Nc3ccccn3)n2)cc1OC,-13.8%
3,CC1CCN(C(=O)c2cc3ccccc3o2)CC1,-11.1%
4,c1ccc(-c2cn3nc4c(nc3n2)CCCC4)cc1,-35.1%
5,Cc1ccc(S(=O)(=O)CC(CN2CCCCC2)N2CCCCC2)cc1 (stereo not given),-2.19%
6,O=S(=O)(CC(CN1CCCCC1)N1CCCCC1)c1ccc2ccccc2c1 (stereo not given),-29.1%
7,O=C(Nc1ccccc1F)C(=O)Nc1cccc2ccccc12,-13.7%
8,c1ccc(-n2ncc3c(NCc4cccs4)ncnc32)cc1,-8.94%
9,COc1cccc(/C=N/Nc2ncnc3c2ncn3Cc2ccccc2)c1O,-8.13%
10,COc1cccc(C(=O)Nc2ccc3c(cc2=O)[C@@H](NC(C)=O)CCc2cc(OC)c(OC)c(OC)c2-3)c1,-14.7%
11,CCc1nc2oc3ccc(C)cc3c(=O)c2cc1C(=O)OC,-4.95%
12,O=C(COC(=O)c1ccccc1C(=O)c1ccc(Cl)c([N+](=O)[O-])c1)NC1CC1,-33.4%
13,Cc1cc(C(=O)O/N=C(\N)c2ccncc2)ccc1[N+](=O)[O-],-0.835%
14,O=C(COC(=O)c1ccc(F)c([N+](=O)[O-])c1)NC(=O)NCc1ccccc1,-12%
15,CNC(=O)COC(=O)c1ccccc1C(=O)c1ccc(Cl)c([N+](=O)[O-])c1,-28%
16,CCCNC(=O)COC(=O)c1ccccc1C(=O)c1ccc(Cl)c([N+](=O)[O-])c1,-47.9%
17,CCC(=O)Nc1cc(C(=O)OCC(=O)c2ccccc2Cl)ccc1C,-6.58%
18,CC(=O)OCCNc1cc(Sc2nc3ccccc3[nH]2)c2nonc2c1[N+](=O)[O-],-20.1%
19,CNc1oc(/C=C/c2cccc(OC)c2)nc1C#N,7.1%
20,Cc1ccc2oc(Nc3nc(C)c(C)c(C)n3)nc2c1,-0.374%
21,Cc1ccc2nc(-c3cccnc3)oc2c1,-8.52%
22,CC(C)c1ccc(/C=N/Nc2ccc(C(=O)O)cc2)cc1,11.1%
23,O=C(NCc1csc(-c2cccs2)n1)C1CCC1,2.31%

row,Compound,"activity change, negative = viability loss"
1,CCOc1ccc2nc(NC(=O)Cc3cccs3)sc2c1,-1.45%
2,CC(C)S(=O)(=O)c1csc(C(=O)Nc2ccc(F)cc2)c1N,-19%
3,C=CCn1c(C)cc(C2=NNC(=NC(C)(C)C)SC2)c1C,-28.7%
4,C=CCN=C1NN=C(c2ccc3c(c2)OCCO3)CS1,-45.7%
5,O=C(NC1CC1)C1CCN(S(=O)(=O)c2ccc(Cl)c([N+](=O)[O-])c2)CC1,-1.24%
6,CC(C)CN=C(NS(=O)(=O)c1ccccc1)C(Cl)(Cl)Cl,-28.7%
7,O=C(CN1CCCCC1)Nc1scc2c1c(=O)oc1ccccc12,0.369%
8,CN1CCN(c2ccccc2NC(=O)c2ccc([N+](=O)[O-])o2)CC1,-4.86%
9,CC(C)C(=O)N1CCN(c2ccc(NC(=O)c3ccc([N+](=O)[O-])o3)cc2)CC1,-42.2%
10,CCN1CCN(/C=N/c2nc3c(s2)CCCC3)CC1,-8.69%
11,Oc1ccc(-c2nnc(SCC3CCCCC3)o2)cc1,-5.4%
12,CC(=NNC(=S)N1CCN(c2ccccn2)CC1)c1nccs1,-39.7%
13,O=C1CN(c2ccccc2)C(=S)N1C(=O)c1ccc(Br)cc1,6.2%
14,COc1ccc(C(=O)CN2Cc3ccccc3C2=N)cc1,-13.8%
15,O=C(COC(=O)CCN1C(=O)/C(=C\C=C\c2ccccc2)SC1=S)Nc1cc(F)ccc1F,0.284%
16,COc1cc(C(=O)Oc2c(CN3CCOCC3)cc(Cl)c3cccnc23)cc(OC)c1OC,-33.5%
17,C/C(=N\NC(=O)COc1ccccc1-c1ccccc1)c1ccccn1,-47.2%
18,CCOC(=O)COc1ccc2ccccc2c1/C=C/[N+](=O)[O-],-38.9%
19,O=C(/C=C/c1ccc([N+](=O)[O-])s1)N1CCCCC1,-26.5%
20,O=C(Nc1ccc(Cl)cc1)N1CC=CCC1,-1.58%
21,NC(=O)c1c(NC(=O)c2cccnc2)sc2c1CCCCC2,-3.25%
22,O=C(N/N=C/c1cc([N+](=O)[O-])ccc1N1CCNCC1)c1ccc([N+](=O)[O-])cc1,-29.8%
23,OCC1CCCC(n2cnc3c(=S)nc[nH]c32)O1 (stereo not given),-4.77%

row,Compound,"activity change, negative = viability loss"
1,CN(C)CCNC(=O)COc1ccc(C23CC4CC(CC(C4)C2)C3)cc1,-36.2%
2,O=C(CSc1ccc(Cl)cc1)NC1CCCC1,-14%
3,Cc1cc(C=C2C(=O)c3ccccc3C2=O)c(C)n1-c1ccccc1,-6.83%
4,N#CC1=C(c2ccccc2)/C(=C/c2ccccc2)OC1=O,-34.2%
5,Cc1ccccc1-n1ncc2c([N+](=O)[O-])cc([N+](=O)[O-])cc21,-17.4%
6,Cc1cc2oc(=O)cc(C)c2cc1NC(=O)CCC(=O)O,-30.1%
7,Cn1c(SC2=CS(=O)(=O)c3ccccc32)nc2ccccc21,-9.44%
8,COc1ccc(C(=O)NC(=O)Nc2cc(C)ccn2)cc1,-15.4%
9,Cc1cnn(C(=S)NCCc2ccccc2)c1,-4.11%
10,Cc1cc(NCCCn2ccnc2)n2ncc(-c3ccccc3)c2n1,-21.5%
11,COc1ccc(C(=O)N/N=C/c2cc(Br)ccc2O)cc1OC,-25.9%
12,CC(=O)c1ccc(N/C=C/C(=O)c2ccc(Br)cc2)cc1,-19.5%
13,CCOc1cc(/C=C(/C#N)c2ccc(Cl)cc2)cc(Cl)c1OCC(=O)O,8.64%
14,O=[N+]([O-])c1ccc(N/N=C/C=C/c2ccco2)cc1,-14.3%
15,O=C(Nc1ccc(N2CCN(C(=O)c3ccc(Cl)cc3)CC2)cc1)c1ccc([N+](=O)[O-])o1,-47.7%
16,CCC(=O)N1CCN(c2ccc(NC(=O)c3ccc([N+](=O)[O-])o3)cc2)CC1,-41.1%
17,CS(=O)(=O)N1CCN(c2ccc(NC(=O)c3ccc([N+](=O)[O-])o3)cc2)CC1,-16%
18,Cc1ccccc1C(=O)N1CCN(c2ccc(NC(=O)c3ccc([N+](=O)[O-])o3)cc2)CC1,-48.9%
19,CC(C)(C)c1ccc(C(=O)Nc2ccc(CC(=O)O)cc2)o1,-1.2%
20,Cn1c(COc2ccccc2Br)nc2ccccc21,-8.98%
21,C[C@H]1CCC[C@]2(C)C[C@H]3OC(=O)C(CN4CCCCCC4)[C@H]3C=C12 (stereo not given in full),16.4%
22,COc1ccc(NC(=O)c2cc3ccccc3[nH]2)cc1,-5.22%
23,COc1cc2nc(SCC(=O)NCc3ccco3)n(Cc3ccc(Cl)cc3)c(=O)c2cc1OC,-35.5%

row,Compound,"activity change, negative = viability loss"
1,O=C(NCc1ccco1)c1ccc(COCC(F)(F)F)cc1,-0.128%
2,CCN(C(=O)c1ccco1)c1nc(-c2ccc(OC)cc2)cs1,-4.72%
3,CCOCCCNC(=O)/C(C#N)=C/c1ccc([N+](=O)[O-])o1,-18%
4,CC1CC(C)CN(C(=O)/C=C/c2ccc([N+](=O)[O-])s2)C1 (stereo not given),3.99%
5,COc1ccc(C(=O)CCNc2ccc(F)cc2)cc1,1.01%
6,COc1ccc(C(=O)C(CN2CCCC2)c2ccccc2)cc1 (stereo not given),2.03%
7,CCNC(=O)CC1C(=O)N(c2ccc(F)cc2)C(=O)N1CCc1ccc(OC)cc1 (stereo not given),0.632%
8,COc1ccc(C(=O)C(CN2CCOCC2)c2ccccc2)cc1 (stereo not given),9.71%
9,CC(C)(C)c1ccc(-c2cc(N)n[nH]2)cc1,-6.71%
10,O=C(Nc1ccc(Cl)cc1)C1C2CCCCC21 (stereo not given),8.5%
11,CCOC(=O)N1C(=O)[C@@](CC)(c2ccccc2)N1C(=O)OCC,-21.1%
12,O=S1(=O)CCC(NC(=S)SCc2ccccc2Br)C1 (stereo not given),-11%
13,O=C(CSCC(=O)Nc1ccccc1)N/N=C/c1c(O)ccc2ccccc12,-22%
14,CCOC(=O)c1cn2nc(Oc3ccccc3)ccc2n1,12.7%
15,COc1ccc(/C=C2\SC(=S)N(CCCC(=O)NNC(=O)c3ccccc3O)C2=O)cc1,-8.32%
16,CN(C)CCNc1ccc2nnn3c4ccc(O)cc4c(=O)c1c23,-14.2%
17,O=C(Nc1ccccc1Cl)Nc1cccc2cccnc12,-17.8%
18,COc1ccc2oc(=N)c(C(=O)Nc3ccccc3Cl)cc2c1,-7.1%
19,Cc1cc(C(=O)Nc2cccc(C(=O)O)c2)oc1C,-14.7%
20,CCSc1nc2c(cnn2-c2ccccc2)c(=O)n1N,-4.29%
21,O=C(O)c1cccc(N/N=C/c2ccc(OC(F)(F)F)cc2)c1,7.51%
22,COc1cc(C2C(C#N)=C(N)Oc3cc4c(cc32)OCO4)cc(OC)c1OC (stereo not given),-5.66%
23,O=C(C[n+]1cc(-c2ccc(F)cc2)n2c1CCC2)c1cccs1,-4.93%

row,Compound,"activity change, negative = viability loss"
1,Clc1ccc(-c2c[n+](Cc3cccc(Cl)c3)c3n2CCC3)cc1,-16.3%
2,Nc1ccc(-c2nc3c(Cl)cc(N)cc3[nH]2)cc1,10.1%
3,C=CCSC(=S)NC1CCS(=O)(=O)C1 (stereo not given),-9.89%
4,C/C(=N\NC(=O)C(C)Oc1ccc([N+](=O)[O-])cc1)c1ccccn1 (stereo not given),-47.3%
5,O=C(/C=C/c1ccc([N+](=O)[O-])s1)N1CCCC1,0.261%
6,COc1ccc(C(=O)Nc2ccc3ccccc3c2)cc1OC,-3.71%
7,COc1ccc(NC(=O)c2cc(F)cc(F)c2)cc1Cl,-20.6%
8,COc1ccc(NC(=O)c2scc(S(=O)(=O)C(C)C)c2N)cc1,-2.23%
9,O=C(/C=C/c1ccccc1)Nc1cccc(C(=O)O)c1,-6.13%
10,O=C(Nc1ccccc1F)c1ccc2c(c1)OCO2,-18.2%
11,Cc1cccc(OCC(=O)Nc2cccc(O)c2)c1,-1.33%
12,CC1(C)Cc2c(sc(NC(=O)Nc3ccccc3)c2C(N)=O)CO1,-7.49%
13,COc1cccc(/C=N/Nc2nc3ccccc3[nH]2)c1OC,7.71%
14,O=C(Nc1ccc(-c2cn3c(n2)SCC3)cc1)c1ccco1,-9.55%
15,NNC(=O)c1cc2ccccc2cc1O,-1.68%
16,CN(CC(=O)N1CCCCCC1)S(=O)(=O)c1ccccc1,-5.54%
17,COC(=O)C1=C(CN2CCCc3ccccc32)NC(=O)NC1c1ccc(F)cc1 (stereo not given),1.63%
18,O=Cc1ccc(N2Cc3ccccc3C2)cc1,-7.44%
19,Cc1ccc(C(=O)c2coc3ccc(O)c(Cl)c23)cc1,12.7%
20,COCc1cc(C)nc2sc(C(=O)Nc3cccc(OC)c3)c(N)c12,-11.7%
21,COc1ccc(CNC(=O)CN2C(=O)C3C4C=CC(C4)C3C2=O)cc1 (stereo not given),0.978%
22,CN(C)CC1CC/C(=C\c2ccc(O)cc2)C1=O (stereo not given),-22.2%
23,Cc1cc(NC(=O)c2ccc(Cl)cc2Cl)no1,14.1%
